Values joined by “and” are separate entries in the source; they are usually repeats but may differ in a detail not shown here. Identical values can stand only once. Results filed as inconclusive are left out. Entries that show only a call come without a potency. A number with no mark means an inactive call. Active and inactive are the calls of the source. Calls come from the whole dose curve; as a rule, active = well fitted inhibition curve with a large enough effect; inconclusive = small, poorly fitted or top-dose-only effect; inactive = flat fitted curve, though single readings scatter.
What follows are molecules tested against Luciferin 4-monooxygenase (Photinus pyralis) (UniProt P08659) (assay: Counterscreen Assay for Enhancers of SMN2 Splice Variant Expression: Interaction with Luciferase Reporter). Conditions: purified firefly luciferase, luminescence, 5 min; series mostly up to 40.3 µM.
Excerpt: NIH Chemical Genomics Center [NCGC] NIH Molecular Libraries Probe Production centers Network [MLPCN] MLPCN Grant: R03 MH084179-01 Assay Submitter (PI): Elliot Androphy NCGC Assay Overview: Spinal muscular atrophy (SMA) is caused by insufficient levels of the survival motor neuron protein SMN. The SMN locus on chromosome 5q13 contains two inverted copies of SMN called SMN1 and SMN2 which are 99% identical at the amino acid level. SMN1 is a fully functional protein and SMN2 skips exon 7 90% of the time. Skipping of exon 7 produces non-functional protein product. 10% of the SMN2 protein includes exon 7 and is fully functional. In the SMA disease state, mutations in the SMN1 locus are the cause of the disease state. Because only 10% of SMN2 is of the fully functional form, it is not sufficient to overcome the deficiency produced by the loss of the SMN1 product. A therapy that either increases the amount of SMN2 product made increases the inclusion of exon 7 has been proposed for the treatment of SMA. We have designed an assay to identify small molecules that can increase the amount of functional SMN2 product by appending a luciferase reporter gene after the native SMN2 gene, such that inclusion of exon 7 in the expressed product places the luciferase sequence in frame, thus generating functional luciferase enzyme. One potential source of false positives in the primary screening assay is stabilization of the reporter luciferase via direct binding. This assay attempts to identify such compounds by screening directly for luciferase activity in the absence of the cellular system.
NCGC Assay Protocol Summary: The primary screen utilizes a luciferase reporter gene assay, combining the promoter and splicing based cassettes in tandem with the major portion of the native SMN1 cDNA, and then transfected into HEK293 cells. Compounds that modulate luciferase signal presumably modulate expression of […]. In this assay, we utilize purified firefly luciferase in lieu of a cellular reporter to identify compounds interacting directly with luciferase in the primary screen. Sequence, Parameter, Value, Description (1) Reagent, 2.5 uL, Enzyme in buffer (note A) (2) Compound, 23 nL, From stock solutions (3) Time, 5 minutes, Room temp (4) Reagent#2.5 ul, Luciferase detection reagent (note B) (5) Detector, 1 sec integrate, Luminescent read on Viewlux (note C) Sigma enzyme (1 mg) considered to be MW 61,000 diluted in 357 ul assay buffer to 50 uM stock. A - Enzyme and buffer consists of 50 mM Tris-acetate pH 7.6, 10 mM Mg acetate 0.05% BSA, 0.01% Tween and 5 nM firefly luciferase B - Detection reagent = britelite plus diluted 1:10 in PBS C - Viewlux settings were 1 second integration medium sensitivity Keywords: Spinal muscular atrophy, SMA, SMN2, high throughput screening, MLSMR, MLPCN, NIH Roadmap, qHTS and NCGC

Chain of Luciferin 4-monooxygenase (Photinus pyralis) (P08659 whole entry, looked up, canonical isoform): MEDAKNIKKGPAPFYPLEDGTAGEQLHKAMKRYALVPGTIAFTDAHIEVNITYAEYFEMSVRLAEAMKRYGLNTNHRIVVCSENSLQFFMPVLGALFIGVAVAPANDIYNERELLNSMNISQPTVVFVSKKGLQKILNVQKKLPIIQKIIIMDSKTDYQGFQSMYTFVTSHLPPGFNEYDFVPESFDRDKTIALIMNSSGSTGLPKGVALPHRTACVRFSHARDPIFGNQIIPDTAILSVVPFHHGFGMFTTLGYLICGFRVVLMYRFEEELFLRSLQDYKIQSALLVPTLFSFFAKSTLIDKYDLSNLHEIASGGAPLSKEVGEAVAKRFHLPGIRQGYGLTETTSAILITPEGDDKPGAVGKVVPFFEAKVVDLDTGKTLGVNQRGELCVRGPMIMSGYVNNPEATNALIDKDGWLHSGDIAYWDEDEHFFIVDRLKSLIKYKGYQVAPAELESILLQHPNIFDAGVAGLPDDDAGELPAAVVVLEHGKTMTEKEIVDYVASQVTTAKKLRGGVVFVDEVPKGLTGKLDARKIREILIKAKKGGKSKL

SMILES	Potency	activity change, negative = inhibition
Cc1ccc(-c2csc(N3CCC(NS(=O)(=O)c4ccc5c(c4)OCCO5)CC3)n2)cc1	inactive	
COc1ccc(-c2csc(N3CCC(C(N)=O)(N4CCCCC4)CC3)n2)cc1	inactive	
COc1c(C)c2c(c(O)c1C/C=C(\C)CCC(=O)O)C(=O)OC2	inactive	
Fc1ccc(Oc2nc(-c3ccccc3)nnc2C(F)(F)F)cc1	11.2 µM (active)	
Cc1ccc(-c2csc(NC(=O)C3CCN(S(=O)(=O)c4cccs4)CC3)n2)cc1	8.91 µM (active)	
Clc1ccc(-c2nnc(-c3ccccc3)nc2-c2c[nH]c3ccccc23)cc1	inactive	
O=S(=O)(NC1CCCc2ccccc21)c1cnc[nH]1 (stereo not given)		3.43% [at 48.7 pM]
C#CCn1c(S(=O)(=O)Cc2ccccc2Cl)nc(-c2ccccc2)c1-c1ccccc1		12% [at 48.7 pM]
FC(F)(F)c1cccc(Oc2nc(-c3ccccc3)nnc2C(F)(F)F)c1	8.91 µM (active)	
O=C(Nc1ccc([N+](=O)[O-])cc1Cl)c1cc(Cl)ccc1O	0.794 µM (active)	
CC(/C=C/C(=O)NO)=C\[C@@H](C)C(=O)c1ccc(N(C)C)cc1	inactive	
FC(F)(F)c1nnc(-c2ccccc2)nc1Oc1ccccc1	11.2 µM (active)	
OCCCNc1nc(-c2ccc(Br)cc2)nnc1-c1ccc(Cl)cc1	inactive	
COc1cccc(NC(=O)CSc2nc3ccccc3nc2N2CCOCC2)c1	inactive	
CCCCOC(C)n1cc(F)c(=O)[nH]c1=O (stereo not given)	inactive	
NC(=O)C1(N2CCCCC2)CCN(c2nc(-c3ccc(Br)cc3)cs2)CC1	inactive	
O=C(Nc1nc(-c2ccc3ccccc3c2)cs1)C1CCN(S(=O)(=O)c2cccs2)CC1	inactive	
NC(=O)C1(N2CCCCC2)CCN(c2nc(-c3ccccc3)cs2)CC1	inactive	
OC[C@H]1O[C@@H](n2cnc3c(Nc4ccccc4)ncnc32)[C@H](O)[C@H]1O	inactive	
CN(C)CCCN(C(=O)c1cccs1)c1nc(-c2ccccc2)cs1	inactive	

SMILES	Potency	activity change, negative = inhibition
FC(F)(F)c1cccc(-c2nnc(-c3ccccc3)c(N3CCOCC3)n2)c1	inactive	
OCCCNc1nc(-c2ccc(Cl)cc2)nnc1-c1ccccc1	inactive	
O=C(NCCc1cn2ccsc2n1)c1cccs1		-9.66% [at 48.7 pM]
Cc1ccc(C(=O)Cn2c3c(sc2=N)CCCC3)cc1	126 nM (active) and 100 nM (active)	
O=C(NCCCNCCCNC(=O)c1ccccn1)c1ccccn1		-6.78% [at 48.7 pM]
NC(=O)N1c2ccccc2C=Cc2ccccc21	inactive	
CC1CN(c2nc(-c3ccc(Br)cc3)nnc2-c2ccccc2)CC(C)N1 (stereo not given)	inactive	
CCCc1sc(N2CCCC(C(N)=O)C2)nc1-c1ccccc1 (stereo not given)	inactive	
O=C(Nc1cccnc1)/C(N=Nc1c(Cl)cccc1Cl)=C(\O)c1ccccc1		-9.05% [at 48.7 pM]
Cc1ccc(C2c3c(oc4ccccc4c3=O)C(=O)N2CCCN2CCOCC2)o1 (stereo not given)	12.6 µM (active)	
Cc1oncc1C(=O)Nc1ccc(C(F)(F)F)cc1	0.891 µM (active)	
COc1nc(-c2ccc(Cl)cc2)nnc1C	inactive	
Brc1ccc(-c2nnc(-c3ccccc3)c(N3CCSCC3)n2)cc1	10 µM (active)	
O=c1cc(N2CCN(c3cccc(Cl)c3)CC2)[nH]c(=O)n1C1CCCCC1		-4.08% [at 48.7 pM]
OCCCNc1nc(-c2ccc(Cl)cc2)nnc1-c1ccc(Br)cc1	inactive	
Cc1[nH]c2ccccc2c1-c1nc(-c2ccc(Cl)cc2)nnc1-c1ccccc1	inactive	
COc1ccc(CNC(=O)c2ccc(C(C)C)cc2)cc1		39.8% [at 48.7 pM]
N#C/C(=C\Nc1ccccc1SC(F)(F)F)c1nc(-c2ccc(Cl)cc2)cs1		19.5% [at 48.7 pM]
Nc1ccccc1-c1nnn(CC(=O)N2CCCc3ccccc32)n1		2.12% [at 48.7 pM]
CCOc1ccc2nc(N3CCC(C(=O)N4CCN(c5ccccn5)CC4)CC3)sc2c1	inactive	
